# Screening results from PubChem.
# NRP1-CendR mod = alters CendR peptide binding to human NRP-1. O14786. FAM-RPARPAR peptide binding to NRP-1, fluorescence polarization. inhibition, % at 25 µM. 360,000 compounds, 0.85% hits. AID 602438;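 active = inhibition or corrected inhibition above about 18%, plus a signal ratio from 0.5 to 1.5, limit read from the data, passing the limit was not always enough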
# ALR H2O2 inh = inhibitors of human sulfhydryl oxidase ALR. P55789. purified ALR, DTT oxidation, H2O2 HRP-luminol luminescence. AID 485317. inhibition, % (concentration not given with the values). 290,000 compounds, 3.8% hits;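 active = mean replicate inhibition above about 79%, with every replicate also reaching it, limit read from the data; inconclusive = only one of the two criteria met; inactive = mean below limit and not every replicate reaching it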
# Target sequence (P55789 whole entry, looked up): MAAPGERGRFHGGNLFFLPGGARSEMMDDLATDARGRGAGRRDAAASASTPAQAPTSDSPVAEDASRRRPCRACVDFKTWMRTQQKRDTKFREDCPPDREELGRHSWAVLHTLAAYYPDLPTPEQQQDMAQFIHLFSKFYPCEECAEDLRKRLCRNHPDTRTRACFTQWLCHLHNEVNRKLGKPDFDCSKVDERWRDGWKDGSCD
# APOBEC3A inh = blocks human APOBEC3A ssDNA deamination; P31941; recombinant A3A, FAM/TAMRA ssDNA deamination fluorescence; inhibition, % at 20 µM; 330,000 compounds, 0.41% hits; AID 493011;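 active = at least 40% inhibition at 20 µM here, with at most 30% in a related deaminase screen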;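 note: plate controls were A3A with DMSO for no effect and wells lacking A3A enzyme for full effect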
# Yeast superoxide = yeast age-related superoxide inhibition as caloric restriction mimetic; superoxide response (% of plate mean), % at 10 µM; S. cerevisiae aged cells, superoxide DHE fluorescence; stronger effect = lower value; 330,000 compounds, 0.18% hits;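 active = superoxide response under a set limit, about three screen SD below normal, cut at about 65% in these data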;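 note: yeast aged for seven days with compound at 30 °C before DHE staining; 100% = average MFI of all compound-treated wells on the plate with controls excluded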
# APOBEC3G inh = APOBEC3G (human) deaminase inhibition. Q9HC16. recombinant A3G, ssDNA deamination FAM/TAMRA fluorescence. inhibition, % at 20 µM. 330,000 compounds, 0.28% hits. AID 493012;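 active = inhibition of at least 40% at 20 µM, with no more than 30% in the related APOBEC3A deaminase screen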;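 note: plate controls were DMSO wells with A3G for no effect and wells lacking A3G enzyme for full effect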
# Target sequence (Q9HC16 whole entry, looked up): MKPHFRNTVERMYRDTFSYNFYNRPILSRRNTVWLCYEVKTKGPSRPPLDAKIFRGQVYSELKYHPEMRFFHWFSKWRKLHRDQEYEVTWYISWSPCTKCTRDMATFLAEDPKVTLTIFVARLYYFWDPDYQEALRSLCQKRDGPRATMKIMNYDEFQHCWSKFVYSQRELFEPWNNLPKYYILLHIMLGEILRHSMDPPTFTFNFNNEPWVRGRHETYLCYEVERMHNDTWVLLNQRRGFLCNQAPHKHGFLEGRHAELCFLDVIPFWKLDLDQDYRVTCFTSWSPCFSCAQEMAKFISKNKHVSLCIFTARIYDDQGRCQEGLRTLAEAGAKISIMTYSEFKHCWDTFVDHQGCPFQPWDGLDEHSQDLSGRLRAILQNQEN
# PfM18AAP inh = blocks P. falciparum M18 aspartyl aminopeptidase; recombinant PfM18AAP, H-Glu-NHMec fluorogenic cleavage; inhibition, % at 7.35 µM; 290,000 compounds, 1.2% hits;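 active = inhibition above the campaign mean inhibition over all tested compounds plus 3 SD, cut at about 28% in these data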;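 note: 0% = plate median of test compound wells and 100% = 2 mM ZnCl2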
# Active calls of the source: *; ? = inconclusive; · = no result shown. An excerpt weighted towards active compounds, which were near 5.2% of everything screened.
SMILES,NRP1-CendR mod,ALR H2O2 inh,APOBEC3A inh,Yeast superoxide,APOBEC3G inh,PfM18AAP inh
N/C(=N\OC(=O)c1ccc(Cl)cc1Cl)c1ccccn1,6.0,1.4,-5.0,110.8,-5.8,4.5
COc1ccc(NC2CCCN(C(=O)CCN3Cc4ccccc4C3=O)C2)cc1 (stereo not drawn),6.7,99.0*,-6.0,138.7,-6.8,-1.2
CCC(C)N(C(=O)CSc1ccc(NC(C)=O)cc1)C1CCS(=O)(=O)C1 (stereo not drawn),1.0,88.4*,0.2,108.5,-8.3,6.2
O=[N+]([O-])c1ccccc1S(=O)(=O)Nc1cccc(-c2ccc3nncn3n2)c1,1.2,-4.2,-2.1,105.0,-10.7,·
CC1(C)c2cc(O)ccc2OC1N1CCOCC1 (stereo not drawn),-14.3,98.9*,4.2,90.4,-3.1,-53.6
CC(=Nc1ccccc1O)c1sc2ccccc2c1O,81.5,92.3*,5.5,106.3,0.8,22.7
Cc1ccccc1NC(=S)NNc1ncc(C(F)(F)F)cc1Cl,-1.1,3.5,2.7,113.0,3.5,25.0
CC(C)(CNC(=O)Cc1ccc(Cl)cc1Cl)N1CCCCC1,11.3,1.6,0.3,85.5,3.2,-1.1
COc1ccccc1-c1noc(-c2ccccc2C(=O)N2CCOCC2)n1,17.4,-10.5,2.2,94.6,7.9,-0.4
NC(=O)NC(=O)COC(=O)CNS(=O)(=O)c1ccc(F)c(F)c1F,-12.1,·,3.5,100.1,-5.4,5.7
Cc1cccc(C)c1N1CC(=O)N(c2c(C)cccc2C)CC1=O,2.9,-6.4,7.0,128.9,1.3,4.7
CCOC(=O)N1CCC(NC(=O)c2ccc3c(c2)sc2nc(-c4cccc(OC)c4)cn23)CC1,·,·,·,·,·,29.6*
Cc1c(Cc2ccccc2)c(=O)oc2cc(O)ccc12,-4.6,47.4,-2.6,90.1,-6.4,2.6
Cc1cc(C)cc(N(CC(=O)NCc2ccco2)S(=O)(=O)c2c(C)noc2C)c1,-2.7,85.7*,-0.5,91.5,0.8,1.6
COC(=O)CCC/C=C1/SCC(NC(=O)c2ccccc2)C1O (stereo not drawn),-13.0,97.2*,0.8,90.1,-3.9,-10.7
COc1ccc(-n2c(-c3ccc(C)cc3)n[nH]c2=S)cc1,1.8,21.0,-4.3,90.0,27.1,22.8
COc1cc(/C=N/NC(=S)N/N=C/c2cc(OC)c(OC)c(OC)c2)cc(OC)c1OC,1.2,87.9*,-2.7,101.1,-3.3,9.6
CC1(C)Cc2c(C#N)c(SCCO)nc(N3CCOCC3)c2CO1,2.7,-8.2,-1.4,107.4,-6.1,2.7
Cc1cccc(N2CCN(C(=O)c3ccc(NC(=O)C4CCCO4)cc3)CC2C)c1 (stereo not drawn),-8.0,98.7*,-0.3,92.7,1.3,-0.6
COc1cccc(N2CCN(C(=O)c3ccc(N4C(=O)NC5CC4(C)Oc4ccccc45)cc3)CC2)c1 (stereo not drawn),7.2,0.6,-2.0,89.9,-3.1,4.1
COc1cc(C(=S)N2CCC(C)CC2)ccc1O,-3.2,89.6*,-0.9,120.3,-0.7,-17.2
C=CCn1c(=O)c(C#N)cc2c(=O)n3ccccc3nc21,1.6,·,1.6,120.0,1.4,-10.1
CN1C(=O)CS(=O)c2ccc(C(=O)NCCC3=CCCCC3)cc21 (stereo not drawn),2.2,·,-0.1,97.0,-5.7,29.5*
COc1cc(/C=C2\CCCc3c2nc2ccccc2c3C(=O)O)cc(Br)c1O,-4.1,96.6*,-5.6,109.3,-3.5,12.9
CCOc1ccc(CN(C)C(=O)CCl)cc1,7.7,-5.4,-7.0,115.4,-2.8,-4.1
SMILES,NRP1-CendR mod,ALR H2O2 inh,APOBEC3A inh,Yeast superoxide,APOBEC3G inh,PfM18AAP inh
Cc1cc(C(=O)CSc2ncnc3ccccc23)c(C)n1C1CC1,-16.0,98.0*,-2.8,101.8,-8.4,·
CCOC(=O)CCC(NC(=O)CCCC(=O)NC(CCC(=O)OCC)C(=O)OCC)C(=O)OCC (stereo not drawn),22.2*,-3.8,-6.8,106.3,-6.3,-2.4
COc1cccc(/C=C/C(=O)OCC(=O)Nc2cc(C(F)(F)F)ccc2Cl)c1,38.6*,·,4.8,91.8,25.8,-12.7
COc1ccc(NC2CCCN(C(=O)CCCN3CCCCC3=O)C2)cc1 (stereo not drawn),8.5,98.7*,-6.1,73.4,-3.6,5.8
Cc1noc(C)c1S(=O)(=O)N(CC(=O)NCc1ccc2c(c1)OCO2)c1ccc(C(C)C)cc1,5.5,95.2*,1.3,97.4,-4.1,-0.9
CC(Oc1cccc(Cl)c1)C(=O)NCc1ccc(S(N)(=O)=O)cc1 (stereo not drawn),30.4*,-12.2,-3.5,106.1,-5.6,2.3
O=C(O)COc1ccc(/C=N/n2c(COc3ccccc3)nc3ccccc3c2=O)cc1,-15.0,2.9,1.4,116.5,-7.9,-2.0
COc1cccc(-c2ccnc3[nH]n(-c4ccccc4)c(=O)c23)c1,-2.2,-2.2,-6.1,105.9,-1.6,3.2
Fc1ccc(NC(=S)N2CCCC2)cc1,-3.7,-1.9,-2.6,98.1,-4.0,-0.1
CC(=O)Oc1ccc(N2C(=O)C3C4C=CC(CO)(O4)C3C2=O)cc1 (stereo not drawn),-2.7,48.9,6.5,95.3,24.3,-125.5
O=C1CNC(=O)N1,-8.2,15.9,1.0,92.0,-3.8,8.1
COCC(=O)Nc1nc(-c2ccc([N+](=O)[O-])cc2)cs1,18.1,97.5*,8.5,92.9,-3.8,1.4
O=C(Nc1ccc(O)cc1)c1cc(S(=O)(=O)N2CCCC2)ccc1Cl,-12.4,98.9*,2.2,101.3,-2.7,2.9
CC1(C)Oc2ccc3ccc(=O)oc3c2/C(=C/NNC(N)=S)C1=O,7.7,87.8*,-2.3,117.5,0.4,13.4
COc1cc(/C=N/N(c2ccccc2)c2ccccc2)ccc1O,12.0,·,-5.8,132.9,-7.2,12.8
O=C(Cn1ncc2c(=O)oc3ccccc3c21)NCC1COc2ccccc2O1 (stereo not drawn),-8.7,-6.6,-1.3,98.5,-0.5,-8.7
O=C(NCc1ccco1)c1sc(=S)n2c1[nH]c(=O)c1ccccc12,-32.6,98.3*,-0.9,126.8,-2.0,8.3
CC(C)CC1=NN(C(=O)c2cccnc2)C(O)(C(F)(F)F)C1 (stereo not drawn),-4.9,·,1.8,105.8,-2.9,0.9
COc1cc(/C=N/N2CCN(Cc3ccccc3)CC2)cc(OC)c1OC,-3.6,·,·,·,·,·
CCOC(=O)c1c(-c2ccc(C)cc2)csc1NC(=O)CCN1CCOCC1,-1.1,92.2*,·,99.7,·,3.5
Cc1cc(S(=O)(=O)Nc2cc(C)c(O)c(C)c2)c(C)s1,1.7,77.4*,-8.4,108.2,-4.8,-1.6
